Of roughly 8,800 targets only a part is listed; those with a hit were picked by preference. About 0.5% of all pairs of compound and target were hits. Values without a mark were called inactive.
Key:
Experiment in all cases: log2 fold change, soluble protein after heating vs DMSO (PISA); higher = thermal stabilisation; K562 lysate, 10 uM; active = over 0.2 and 3.5 SD of the protein, either way, in both replicates (recomputed)
lapatinib = compound: CS(=O)(=O)CCNCc1ccc(-c2ccc3ncnc(Nc4ccc(OCc5cccc(F)c5)c(Cl)c4)c3c2)o1 [lapatinib]
In short: (§1)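 K562 pellets were dounce-homogenised in PBS pH 7.4 with 1 mM MgCl2, and the crude extract at 1 mg/mL protein was treated with 10 μM compound for 30 min. Aliquots were heated for 3 min across 48°C-58°C, pooled, and brought to 0.5% NP-40 at 4°C; soluble protein was the supernatant after 21,000xg for 90 min. Soluble protein was quantified by TMTpro 16plex LC-MS/MS with channel sums equalised, and reported as log2 fold change in thermal stability against DMSO controls, with values from duplicates.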

pictilisib = compound: CS(=O)(=O)N1CCN(Cc2cc3nc(-c4cccc5[nH]ncc45)nc(N4CCOCC4)c3s2)CC1 [pictilisib]
In short: as §1

crizotinib = compound: C[C@@H](Oc1cc(-c2cnn(C3CCNCC3)c2)cnc1N)c1c(Cl)ccc(F)c1Cl [crizotinib]
In short: as §1

[1] = compound: C[C@H](C1=CC=C(C=C1)C(=O)NC2=C3C=CNC3=NC=C2)N
In short: as §1

duvelisib = compound: C[C@H](Nc1ncnc2nc[nH]c12)c1cc2cccc(Cl)c2c(=O)n1-c1ccccc1 [duvelisib]
In short: as §1

gandotinib = compound: Cc1cc(Nc2cc(CN3CCOCC3)c3nc(C)c(Cc4ccc(Cl)cc4F)n3n2)n[nH]1 [gandotinib]
In short: as §1

tozasertib = compound: Cc1cc(Nc2cc(N3CCN(C)CC3)nc(Sc3ccc(NC(=O)C4CC4)cc3)n2)n[nH]1 [tozasertib]
In short: as §1

doramapimod = compound: Cc1ccc(-n2nc(C(C)(C)C)cc2NC(=O)Nc2ccc(OCCN3CCOCC3)c3ccccc23)cc1 [doramapimod]
In short: as §1

bafetinib = compound: Cc1ccc(NC(=O)c2ccc(CN3CC[C@H](N(C)C)C3)c(C(F)(F)F)c2)cc1Nc1nccc(-c2cncnc2)n1 [bafetinib]
In short: as §1

[2] = compound: Cc1cccc(CC(=O)N2CCc3c2ccc(-c2cn(C)c4ncnc(N)c24)c3F)n1
In short: as §1

UniProt Q08426, sequence (Q08426 whole entry, looked up): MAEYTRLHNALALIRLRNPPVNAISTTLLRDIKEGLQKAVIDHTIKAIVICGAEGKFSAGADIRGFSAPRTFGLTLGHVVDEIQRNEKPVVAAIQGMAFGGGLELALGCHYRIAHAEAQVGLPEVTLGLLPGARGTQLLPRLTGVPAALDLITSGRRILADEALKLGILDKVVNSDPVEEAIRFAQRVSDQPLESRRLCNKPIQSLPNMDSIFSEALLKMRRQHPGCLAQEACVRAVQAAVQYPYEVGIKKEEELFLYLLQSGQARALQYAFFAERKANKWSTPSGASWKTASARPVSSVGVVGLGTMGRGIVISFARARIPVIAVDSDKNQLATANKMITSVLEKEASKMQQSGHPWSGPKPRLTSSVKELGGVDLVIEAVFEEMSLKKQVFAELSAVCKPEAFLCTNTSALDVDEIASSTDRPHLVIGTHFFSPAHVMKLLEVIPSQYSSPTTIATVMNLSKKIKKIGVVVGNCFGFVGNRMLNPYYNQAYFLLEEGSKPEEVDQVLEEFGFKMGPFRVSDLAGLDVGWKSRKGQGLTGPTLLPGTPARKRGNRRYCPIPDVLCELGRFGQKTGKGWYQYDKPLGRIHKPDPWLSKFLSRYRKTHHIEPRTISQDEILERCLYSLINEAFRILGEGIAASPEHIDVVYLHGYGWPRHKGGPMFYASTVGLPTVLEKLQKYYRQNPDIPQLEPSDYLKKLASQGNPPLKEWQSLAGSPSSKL
UniProt Q9BQI3, sequence (Q9BQI3 whole entry, looked up): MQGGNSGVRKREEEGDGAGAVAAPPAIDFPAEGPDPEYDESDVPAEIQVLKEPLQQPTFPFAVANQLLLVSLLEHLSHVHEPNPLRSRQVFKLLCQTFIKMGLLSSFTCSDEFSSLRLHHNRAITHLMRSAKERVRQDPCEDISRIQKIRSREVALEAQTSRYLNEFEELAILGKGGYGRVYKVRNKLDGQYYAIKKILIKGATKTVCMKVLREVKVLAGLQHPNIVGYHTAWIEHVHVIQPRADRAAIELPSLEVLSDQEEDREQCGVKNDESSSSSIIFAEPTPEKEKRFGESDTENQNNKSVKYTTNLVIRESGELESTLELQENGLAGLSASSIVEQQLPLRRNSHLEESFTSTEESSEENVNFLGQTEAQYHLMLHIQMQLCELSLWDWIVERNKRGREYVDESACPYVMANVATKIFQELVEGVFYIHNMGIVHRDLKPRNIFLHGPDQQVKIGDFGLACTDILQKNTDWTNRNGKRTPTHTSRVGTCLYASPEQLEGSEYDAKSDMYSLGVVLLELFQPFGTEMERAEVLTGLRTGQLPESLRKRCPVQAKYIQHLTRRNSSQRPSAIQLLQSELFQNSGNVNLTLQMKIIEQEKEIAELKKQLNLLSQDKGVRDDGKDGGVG
UniProt O15117, sequence (O15117 whole entry, looked up): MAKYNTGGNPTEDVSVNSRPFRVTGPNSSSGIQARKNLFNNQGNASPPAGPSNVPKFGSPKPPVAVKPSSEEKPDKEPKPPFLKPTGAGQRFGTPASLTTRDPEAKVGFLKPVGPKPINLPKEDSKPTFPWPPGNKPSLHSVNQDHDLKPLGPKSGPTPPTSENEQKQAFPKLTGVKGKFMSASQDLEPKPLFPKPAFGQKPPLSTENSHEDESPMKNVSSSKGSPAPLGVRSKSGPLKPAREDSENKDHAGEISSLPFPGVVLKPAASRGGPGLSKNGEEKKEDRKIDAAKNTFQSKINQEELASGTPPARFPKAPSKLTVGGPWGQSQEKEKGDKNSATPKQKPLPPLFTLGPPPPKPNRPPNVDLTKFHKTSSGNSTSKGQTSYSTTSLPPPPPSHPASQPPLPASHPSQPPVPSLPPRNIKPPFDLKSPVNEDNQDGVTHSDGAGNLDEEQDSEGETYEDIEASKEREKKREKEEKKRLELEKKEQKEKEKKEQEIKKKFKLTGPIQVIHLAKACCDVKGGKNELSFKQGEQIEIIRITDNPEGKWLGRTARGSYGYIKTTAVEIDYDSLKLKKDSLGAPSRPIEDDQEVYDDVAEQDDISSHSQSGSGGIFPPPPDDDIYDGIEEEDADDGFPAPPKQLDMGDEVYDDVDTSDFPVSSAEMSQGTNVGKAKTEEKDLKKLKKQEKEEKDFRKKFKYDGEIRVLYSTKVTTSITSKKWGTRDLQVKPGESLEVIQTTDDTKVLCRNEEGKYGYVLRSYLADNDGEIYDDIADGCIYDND
UniProt Q9NWS6, sequence (Q9NWS6 whole entry, looked up): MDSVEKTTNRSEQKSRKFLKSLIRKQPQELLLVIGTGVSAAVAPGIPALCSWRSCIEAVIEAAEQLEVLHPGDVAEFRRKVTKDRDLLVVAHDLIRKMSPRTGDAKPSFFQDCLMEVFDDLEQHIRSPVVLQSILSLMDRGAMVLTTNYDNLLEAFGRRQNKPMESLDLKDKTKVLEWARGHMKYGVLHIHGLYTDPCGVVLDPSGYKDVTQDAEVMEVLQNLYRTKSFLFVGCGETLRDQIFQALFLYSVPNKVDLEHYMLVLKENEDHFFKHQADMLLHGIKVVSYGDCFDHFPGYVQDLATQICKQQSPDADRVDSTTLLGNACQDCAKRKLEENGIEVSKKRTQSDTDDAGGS
UniProt O75521, sequence (O75521 whole entry, looked up): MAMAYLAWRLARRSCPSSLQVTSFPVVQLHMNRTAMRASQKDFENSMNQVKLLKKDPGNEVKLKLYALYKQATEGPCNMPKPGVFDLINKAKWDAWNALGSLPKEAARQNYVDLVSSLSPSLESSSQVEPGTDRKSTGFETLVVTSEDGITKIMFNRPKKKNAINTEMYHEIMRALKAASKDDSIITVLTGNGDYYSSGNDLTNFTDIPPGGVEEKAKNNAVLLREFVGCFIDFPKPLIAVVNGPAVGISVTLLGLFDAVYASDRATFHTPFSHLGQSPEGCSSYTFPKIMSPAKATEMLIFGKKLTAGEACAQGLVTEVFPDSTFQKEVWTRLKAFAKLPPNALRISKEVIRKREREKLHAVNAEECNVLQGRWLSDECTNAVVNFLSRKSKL
UniProt O14772, sequence (O14772 whole entry, looked up): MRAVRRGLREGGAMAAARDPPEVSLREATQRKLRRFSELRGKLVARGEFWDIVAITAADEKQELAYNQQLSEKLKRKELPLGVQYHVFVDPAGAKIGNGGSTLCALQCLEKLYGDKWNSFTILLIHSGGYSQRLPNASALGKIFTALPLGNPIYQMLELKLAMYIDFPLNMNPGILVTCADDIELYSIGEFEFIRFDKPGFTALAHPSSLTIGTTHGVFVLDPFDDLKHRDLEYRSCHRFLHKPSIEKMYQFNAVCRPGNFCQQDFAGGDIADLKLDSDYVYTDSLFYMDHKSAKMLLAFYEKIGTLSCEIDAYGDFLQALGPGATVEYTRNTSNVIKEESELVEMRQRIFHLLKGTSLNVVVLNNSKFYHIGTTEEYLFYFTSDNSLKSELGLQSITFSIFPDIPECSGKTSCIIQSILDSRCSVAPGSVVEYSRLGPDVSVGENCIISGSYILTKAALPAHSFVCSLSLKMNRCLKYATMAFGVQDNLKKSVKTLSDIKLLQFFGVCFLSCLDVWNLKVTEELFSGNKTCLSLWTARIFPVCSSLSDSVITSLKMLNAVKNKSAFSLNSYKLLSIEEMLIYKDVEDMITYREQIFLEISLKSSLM
UniProt Q6P4F2, sequence (Q6P4F2 whole entry, looked up): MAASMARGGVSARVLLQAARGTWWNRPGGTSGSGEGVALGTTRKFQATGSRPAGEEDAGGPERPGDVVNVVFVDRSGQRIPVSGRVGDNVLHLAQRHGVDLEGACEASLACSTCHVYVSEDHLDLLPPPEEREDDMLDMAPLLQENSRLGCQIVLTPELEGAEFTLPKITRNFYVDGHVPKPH
UniProt Q5VTE0, sequence (Q5VTE0 whole entry, looked up): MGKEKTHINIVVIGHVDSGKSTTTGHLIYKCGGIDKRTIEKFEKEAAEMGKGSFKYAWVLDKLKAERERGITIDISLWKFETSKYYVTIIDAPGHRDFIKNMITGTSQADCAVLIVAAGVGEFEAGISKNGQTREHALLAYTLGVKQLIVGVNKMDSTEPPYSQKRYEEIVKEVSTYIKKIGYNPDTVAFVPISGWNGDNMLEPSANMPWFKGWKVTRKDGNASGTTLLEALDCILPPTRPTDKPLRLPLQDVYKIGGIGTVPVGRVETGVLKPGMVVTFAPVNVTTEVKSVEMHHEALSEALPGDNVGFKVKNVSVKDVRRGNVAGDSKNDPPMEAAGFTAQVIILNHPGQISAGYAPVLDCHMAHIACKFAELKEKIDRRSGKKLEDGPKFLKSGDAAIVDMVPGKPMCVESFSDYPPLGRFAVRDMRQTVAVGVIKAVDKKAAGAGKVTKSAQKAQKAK
UniProt Q96G46, sequence (Q96G46 whole entry, looked up): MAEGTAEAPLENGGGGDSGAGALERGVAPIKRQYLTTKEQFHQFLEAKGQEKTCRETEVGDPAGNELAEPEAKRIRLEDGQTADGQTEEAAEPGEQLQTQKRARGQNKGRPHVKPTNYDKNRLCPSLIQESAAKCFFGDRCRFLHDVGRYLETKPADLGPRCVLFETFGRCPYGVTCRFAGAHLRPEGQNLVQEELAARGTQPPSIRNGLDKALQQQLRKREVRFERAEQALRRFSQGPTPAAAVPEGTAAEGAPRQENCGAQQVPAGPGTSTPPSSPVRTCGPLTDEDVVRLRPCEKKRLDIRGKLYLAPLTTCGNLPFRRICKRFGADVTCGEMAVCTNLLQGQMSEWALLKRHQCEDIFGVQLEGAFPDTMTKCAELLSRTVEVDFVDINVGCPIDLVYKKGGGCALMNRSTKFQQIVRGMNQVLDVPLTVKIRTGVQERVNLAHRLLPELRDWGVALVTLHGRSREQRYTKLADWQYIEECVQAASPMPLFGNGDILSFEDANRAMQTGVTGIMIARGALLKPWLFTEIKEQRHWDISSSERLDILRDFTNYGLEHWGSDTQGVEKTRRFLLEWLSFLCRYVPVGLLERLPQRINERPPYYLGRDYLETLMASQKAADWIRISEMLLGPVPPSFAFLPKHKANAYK

| Target | log2 fold change (lapatinib) | log2 fold change (pictilisib) | log2 fold change (crizotinib) | log2 fold change [1] | log2 fold change (duvelisib) | log2 fold change (gandotinib) | log2 fold change (tozasertib) | log2 fold change (doramapimod) | log2 fold change (bafetinib) | log2 fold change [2] |
| --- | --- | --- | --- | --- | --- | --- | --- | --- | --- | --- |
| FPGT (UniProt O14772) | 0.005 | 0.019 | -0.077 | 0.319 (active) | 0.006 | -0.085 | 0.012 | 0.054 | -0.043 | -0.012 |
| GAPVD1 isoform 6 (UniProt Q14C86) | 0 | -0.017 | -0.023 | 0.054 | 0.011 | -0.088 | -0.002 | 0.025 | -0.022 | -0.018 |
| ECI2 (UniProt O75521) | -0.022 | -0.017 | 0.032 | -0.002 | 0.004 | -0.009 | 0.03 | 0.007 | -0.002 | 0.042 |
| DUS3L (UniProt Q96G46) | -0.009 | -0.02 | -0.027 | 0.202 | -0.022 | -0.081 | 0.009 | -0.018 | 0.093 | -0.097 |
| GCLM (UniProt P48507) | -0.006 | -0.013 | 0.018 | -0.009 | 0.016 | -0.004 | -0.017 | 0.001 | 0.003 | -0.03 |
| ETHE1 (UniProt O95571) | 0.049 | -0.049 | -0.022 | -0.034 | -0.011 | 0.016 | -0.06 | 0.005 | 0.038 | 0.018 |
| ERLIN1 (UniProt O75477) | -0.041 | -0.01 | 0.032 | -0.094 | -0.011 | 0.033 | 0.019 | 0.048 | -0.027 | 0.03 |
| GATAD2A isoform 3 (UniProt Q86YP4) | -0.012 | -0.031 | -0.011 | -0.031 | -0.037 | 0.016 | -0.009 | 0.026 | 0.001 | 0.061 |
| FANCI (UniProt Q9NVI1) | -0.015 | -0.034 | -0.09 | 0.06 | 0.001 | -0.199 | 0.002 | -0.003 | -0.032 | -0.011 |
| FDX2 (UniProt Q6P4F2) | 0.047 | -0.169 | 0.057 | -0.142 | 0.188 | 0.014 | -0.15 | 0.014 | 0 | 0.112 |
| EIF2AK1 (UniProt Q9BQI3) | 0.142 | -0.022 | -0.036 | -0.033 | 0.06 | -0.009 | -0.009 | 0.017 | -0.068 | 0.062 |
| FUBP3 (UniProt Q96I24) | 0.02 | -0.109 | 0.005 | 0.036 | -0.022 | 0.019 | 0.033 | -0.034 | -0.055 | -0.05 |
| EDARADD (UniProt Q8WWZ3) | -0.037 | -0.122 | 0.027 | -0.049 | 0.015 | 0.074 | 0.082 | 0.086 | 0 | -0.027 |
| FBXO38 (UniProt Q6PIJ6) | 0.039 | -0.052 | 0.038 | 0.018 | 0.01 | -0.037 | 0.119 | 0.05 | -0.316 | -0.016 |
| EFCAB14 (UniProt O75071) | -0.051 | -0.058 | 0.006 | 0.037 | 0.022 | 0.064 | 0.086 | 0.011 | -0.002 | -0.084 |
| DYNC1I2 isoform 2 (UniProt Q13409) | 0.029 | 0.078 | -0.031 | 0.096 | 0.015 | -0.132 | 0.001 | -0.011 | -0.041 | -0.012 |
| EED, A0A5F9ZI63 | 0.047 | -0.014 | -0.001 | -0.041 | -0.006 | 0.022 | -0.01 | 0.006 | 0.033 | 0.076 |
| FIGNL1 (UniProt Q6PIW4) | 0 | -0.03 | -0.078 | -0.035 | 0.002 | -0.071 | 0.003 | -0.018 | -0.024 | 0.007 |
| FNTB (UniProt P49356) | 0.027 | -0.052 | 0.032 | -0.047 | 0.143 | 0.055 | -0.069 | -0.053 | -0.013 | 0.015 |
| GART (UniProt P22102) | -0.008 | -0.024 | -0.017 | 0.062 | -0.014 | -0.052 | -0.004 | 0 | -0.001 | -0.026 |
| FYB1 isoform 3 (UniProt O15117) | 0.045 | -0.008 | -0.082 | 0.147 | 0.01 | -0.051 | 0.052 | -0.007 | -0.062 | -0.058 |
| EPHX2 (UniProt P34913) | -0.031 | -0.019 | 0.061 | 0.008 | -0.031 | 0.057 | 0.116 | -0.079 | 0.131 | 0.012 |
| ENGASE (UniProt Q8NFI3) | -0.02 | 0 | 0.011 | -0.048 | -0.025 | 0.116 | 0.051 | 0.033 | 0.003 | 0.148 |
| ENO2 (UniProt P09104) | 0.01 | 0.012 | -0.009 | -0.358 (active) | 0.04 | 0.214 | -0.111 | -0.012 | -0.014 | 0.264 (active) |
| ERBIN isoform 8 (UniProt Q96RT1) | -0.011 | 0.012 | -0.026 | -0.056 | 0.005 | 0.012 | -0.013 | 0.02 | -0.002 | 0.029 |
| EWSR1 isoform 5 (UniProt Q01844) | -0.008 | 0.021 | 0.048 | -0.07 | -0.047 | 0.061 | -0.016 | -0.025 | 0.031 | 0.009 |
| EEF1A1P5 (UniProt Q5VTE0) | -0.006 | 0.027 | -0.026 | -0.114 | -0.098 | 0.044 | -0.001 | 0.011 | -0.017 | 0.117 |
| EHHADH (UniProt Q08426) | -0.037 | 0.143 | -0.001 | 0.016 | 0.051 | -0.117 | 0.045 | 0.048 | 0.06 | 0 |
| FAM118A (UniProt Q9NWS6) | 0.02 | -0.006 | -0.054 | -0.09 | 0.019 | 0.002 | -0.016 | -0.013 | -0.059 | 0.118 |
| FCHO1 (UniProt O14526) | -0.034 | 0.027 | -0.072 | -0.061 | -0.025 | -0.027 | 0.027 | -0.039 | -0.141 | 0.058 |
